This is part of a sample that, as a whole, favours compounds with a hit. Of some 83,000 tested, about 20% had one in any assay.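 Assay: single dose, 48 h. Readout: percent growth (0 = no net growth; negative = cell death). Active: <10.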 A number with no mark means an inactive call. Calls of active or inactive are those of the source.
System: UACC-257 melanoma
Assay: NCI-60 one-dose screen, 48 h (100 = growth as untreated, 0 = no growth, -100 = all killed)
Conditions: 10 µM

| Compound | growth |
| --- | --- |
| O=C(Nc1ccc(I)cc1F)c1cc(-c2ccc(F)cc2F)ccc1O | -7.17% (active) |
| COc1cccc(/C=C2\N=C(C)N(CCc3ccc(S(N)(=O)=O)cc3)C2=O)c1 | 101% |
| CC1=C2C(=C[C@@](C)(COCOCCCl)[C@@H]2O)C(=O)[C@](C)(O)C12CC2 | -30.3% (active) |
| Nc1n[nH]c2cccc(C#Cc3cccc(NC(=O)Nc4cc(C(F)(F)F)cc(C(F)(F)F)c4)c3)c12 | -57.3% (active) |
| O=C(N=Nc1c(O)[nH]c2ccc(Br)cc12)c1ccc2nc(-c3ccccc3)[nH]c2c1 | -19.9% (active) |
| COc1cccc(-c2ccc(/C=N/NC(=O)c3[nH]c4ccc(Br)cc4c3-c3ccccc3)o2)c1 | 36.9% |
| COc1cc2c(cc1OC)CN(CCCCOc1cc(O)c3c(=O)cc(-c4ccccc4)oc3c1)CC2 | 5.33% (active) |
| COc1ccc(CCN2C(=O)/C(=C/c3csc(C#N)n3)SC2=S)cc1 | -35.3% (active) |
| N#Cc1c(NC(=O)c2ccc(C(O)(C(F)(F)F)C(F)(F)F)cc2)sc2c1CCC(=O)C2 | -61.6% (active) |
| Cn1cc(-c2cc(N)n3nc(-c4c[nH]c5ccc(Br)cc45)cc3n2)c2cc(Br)cnc21 | -65.4% (active) |
| COc1ccccc1[C@H]1C(C(=O)c2ccc(Cl)cc2)C2(N[C@@H]1c1ccccc1)C(=O)Nc1ccccc12 (some centres not stated) | -2.04% (active) |
| CC(=O)Nc1ccc(-c2cn(-c3cccc(C(=O)Nc4cc(C(F)(F)F)cc(C(F)(F)F)c4)c3)nn2)cn1 | -4.2% (active) |
| CCCCCCCCCCCCCCCCCCCC(=O)NCCc1c[nH]c2ccc(OC(=O)CCCC(=O)OCCOOCCOOCCOOCCOOCCOOCCOOCCOOCCOOCCOOCCOOCCOOCCOC)cc12 | 92.5% |
| O=C1Nc2ccc(Cl)cc2/C1=C/c1cccc(OCc2ccccn2)c1 | -0.118% (active) |
| CN1CCN(Cc2ccc(C(=O)Nc3cccc(Nc4ccc5cc(O)ccc5n4)c3)cc2C(F)(F)F)CC1 | -79.1% (active) |
| O=C(O)CCCCCCCCCCN1C(=O)/C(=C/c2cnc(-c3ccc(Cl)cc3)s2)SC1=S | 87.6% |
| COc1ccc(NC(=O)Nc2ccc(OCC(=O)N=Nc3c(O)[nH]c4ccc([N+](=O)[O-])cc34)cc2)cc1 | 107% |
| C/C(=C\CC/C=C(\C)CC/C=C(\C)CC[C@@H](O)C(C)(C)O)CC/C=C(\C)CC[C@@H](O)C(C)(C)O | 21.1% |
| CCOC(=O)C1NN(c2ccc(S(N)(=O)=O)cc2)c2nc3nc(-c4cccs4)cc(-c4cccs4)c3c(=O)n21 (configuration not stated) | 109% |

| Compound | growth |
| --- | --- |
| CN(CCF)c1ccc(/C=C/C(=O)c2ccc(N)cc2O)cc1 | 96.6% |
| C=C1CCC2C3(C)COC(c4c(F)cccc4F)OC3CCC2(C)C1CC(O)C1=CCOC1=O (configuration not stated) | 74.1% |
| O=C(Nc1cccc(-c2cn(-c3ccc4oc(=O)ccc4c3)nn2)c1)Nc1cc(C(F)(F)F)cc(C(F)(F)F)c1 | 50.2% |
| CN1CCCN(Cc2ccc(C(=O)Nc3cccc(Nc4ccc5cc(O)ccc5n4)c3)cc2C(F)(F)F)CC1 | 59.8% |
| N#Cc1c(NC(=O)c2ccc(C(F)(F)F)cc2C(F)(F)F)sc2c1CCC(=O)C2 | -64.8% (active) |
| O=C(c1ccc(O)cc1)C1[C@H](c2ccccc2Br)[C@@H](c2ccccc2)NC12C(=O)Nc1ccc(Br)cc12 (some centres not stated) | 65.4% |
| COc1ccc(N2N=C(c3ccc4c(c3)OCCO4)CC2c2cccc(NC(=O)CCCNS(=O)(=O)c3ccc(F)cc3)c2)cc1 (configuration not stated) | 88% |
| C=C1CCC2C3(C)COC(c4ccccc4F)OC3CCC2(C)C1C/C=C1/C(=O)OCC1O (configuration not stated) | -77.6% (active) |
| O=C(Nc1nc2ccc([N+](=O)[O-])cc2s1)Nc1ccccc1I | -17.8% (active) |
| COc1ccc(-c2ccc(/C=N/NC(=O)c3[nH]c4ccc(Br)cc4c3-c3ccccc3)s2)cc1 | 106% |
| Brc1ccc(/C=N/Nc2ncnc3sc4c(c23)CCN(Cc2ccccc2)C4)cc1 | 56.7% |
| CC(=O)Nc1ccc(-n2cnc3cc(-c4ccc(O)cc4)ccc32)cc1C | 61.2% |
| O=C(c1ccc(O)cc1)C1[C@H](c2ccc(Br)cc2)[C@@H](c2ccccc2)NC12C(=O)Nc1ccccc12 (some centres not stated) | 75.9% |
| Nc1nnc(-c2c[nH]c3ccc(F)cc23)c(-c2c[nH]c3ncccc23)n1 | 105% |
| CN1CCN(c2ccc(C(=O)/C=C/c3ccc(C#N)cc3)cc2)CC1 | 90.4% |
| Cc1ccc(CSc2nc(-c3ccc(F)cc3)c(C#N)c(=O)[nH]2)cc1 | 102% |
| CCCCCCCCCCCCCCCCCCCC(=O)NCCc1c[nH]c2ccc(OC(=O)NOCCOCCOCCOCCOCCOCCOCCOCCOCCOCCOCCOCCOCCOCCOCCOCCOCCOCCOCCOCCOCCOCCOC)cc12 | 6.88% (active) |
| Cc1ccc(/C(N)=N/c2sc(-c3ccccc3)nc2-c2ccccc2)cc1 | 93.9% |

— PubChem BioAssay (NCI)
